# In PubChem BioAssay AID1508601 (ICCB-Longwood Screening Facility, Harvard Medical School, 2020):
# In all, about 5,700 compounds went through this assay and about 85 (1%) were called active. Cut-off read from the data, not from the text of the source: active = p53-positive nuclei above about 36% (passing the limit was not always enough); inactive = the rest. Only a selection was taken, and actives are over-represented in it overall.
# Assays:
# [1] = p53 stabilisation in HPV-positive human cells, imaging, p53-positive nuclei imaging, 24 h, 48 h (AID 1508601); conditions: 24/48 h
# [2] = biological target: Cellular tumor antigen p53 (Homo sapiens) (UniProt P04637); assay: as above; conditions: 24/48 h, stronger effect = higher value
# Cellular tumor antigen p53 (Homo sapiens), sequence (P04637 whole entry, looked up): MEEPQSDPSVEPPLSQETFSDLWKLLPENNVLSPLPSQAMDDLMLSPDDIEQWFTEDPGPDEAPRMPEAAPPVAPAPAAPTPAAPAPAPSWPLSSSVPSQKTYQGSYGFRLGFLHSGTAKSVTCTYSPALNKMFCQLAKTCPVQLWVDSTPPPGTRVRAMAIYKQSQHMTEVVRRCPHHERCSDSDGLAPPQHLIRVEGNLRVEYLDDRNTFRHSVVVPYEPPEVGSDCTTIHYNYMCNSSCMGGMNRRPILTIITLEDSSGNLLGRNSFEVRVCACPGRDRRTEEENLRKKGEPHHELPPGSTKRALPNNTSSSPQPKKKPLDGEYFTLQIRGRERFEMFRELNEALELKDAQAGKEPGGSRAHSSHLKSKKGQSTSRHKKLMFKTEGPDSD
# [3] = measured here: cell number at 24 h, Library stock concentration: 80 uM
# [4] = measured here: cell number at 24 h, Library stock concentration: 400 uM
# [5] = measured here: cell number at 24 h, Library stock concentration: 2 mM
# [6] = measured here: cell number at 24 h, Library stock concentration: 10 mM
# [7] = measured here: cell number at 48 h, Library stock concentration: 80 uM
# [8] = measured here: cell number at 48 h, Library stock concentration: 400 uM
# [9] = measured here: cell number at 48 h, Library stock concentration: 2 mM
# [10] = measured here: cell number at 48 h, Library stock concentration: 10 mM
# [11] = Library stock concentration: 80 uM
# [12] = Library stock concentration: 400 uM
# [13] = Library stock concentration: 2 mM
# [14] = Library stock concentration: 10 mM
# [15] = measured here: p53 positive nuclei at 24 h, Library stock concentration: 80 uM
# [16] = measured here: p53 positive nuclei at 24 h, Library stock concentration: 400 uM
# [17] = measured here: p53 positive nuclei at 24 h, Library stock concentration: 2 mM
# [18] = measured here: p53 positive nuclei at 24 h, Library stock concentration: 10 mM
# [19] = measured here: cell number at 24 h, concentration not given here
# [20] = measured here: cell number at 48 h, concentration not given here
# [21] = measured here: p53 positive nuclei at 24 h, concentration not given here
# [22] = measured here: cell number at 24 h, Library stock concentration: 3.33 mM
# [23] = measured here: cell number at 48 h, Library stock concentration: 3.33 mM
# [24] = Library stock concentration: 3.33 mM
# [25] = measured here: p53 positive nuclei at 24 h, Library stock concentration: 3.33 mM
compound,measurement,setting,value
CC(C)CC(NC(=O)C(O)C(N)Cc1ccccc1)C(=O)O (stereo unspecified),"nuclei count, normalised",[1]; [3],115%
same,"nuclei count, normalised",[1]; [4],119%
same,"nuclei count, normalised",[1]; [5],104%
same,"nuclei count, normalised",[1]; [6],105%
same,"nuclei count, normalised",[1]; [7],111%
same,"nuclei count, normalised",[1]; [8],113%
same,"nuclei count, normalised",[1]; [9],108%
same,"nuclei count, normalised",[1]; [10],111%
same,"p53-positive nuclei, normalised",[2]; [11],-0.159% (inactive)
same,"p53-positive nuclei, normalised",[2]; [12],-0.07% (inactive)
same,"p53-positive nuclei, normalised",[2]; [13],-0.0155% (inactive)
same,"p53-positive nuclei, normalised",[2]; [14],0.0117% (inactive)
same,"p53-positive nuclei, normalised",[2]; [15],-0.122%
same,"p53-positive nuclei, normalised",[2]; [16],0.00728%
same,"p53-positive nuclei, normalised",[2]; [17],-0.122%
same,"p53-positive nuclei, normalised",[2]; [18],0.0829%
CC(=O)NC(CSC(=S)NSc1ccc(SNC(=S)SCC(NC(C)=O)C(=O)O)cc1)C(=O)O (stereo unspecified),"nuclei count, normalised","[1]; measured here: cell number at 24 h, Library stock concentration: 500 nM",115%
same,"nuclei count, normalised","[1]; measured here: cell number at 24 h, Library stock concentration: 1.5 uM",108%
same,"nuclei count, normalised","[1]; measured here: cell number at 24 h, Library stock concentration: 4.6 uM",110%
same,"nuclei count, normalised","[1]; measured here: cell number at 24 h, Library stock concentration: 13.7 uM",114%
same,"nuclei count, normalised","[1]; measured here: cell number at 24 h, Library stock concentration: 41 uM",121%
same,"nuclei count, normalised","[1]; measured here: cell number at 24 h, Library stock concentration: 123 uM",119%
same,"nuclei count, normalised","[1]; measured here: cell number at 24 h, Library stock concentration: 370 uM",107%
same,"nuclei count, normalised","[1]; measured here: cell number at 24 h, Library stock concentration: 1.111 mM",105%
same,"nuclei count, normalised","[1]; measured here: cell number at 24 h, Library stock concentration: 3.333 mM",89.8%
same,"nuclei count, normalised",[1]; [6],64.7%
same,"nuclei count, normalised","[1]; measured here: cell number at 48 h, Library stock concentration: 500 nM",111%
same,"nuclei count, normalised","[1]; measured here: cell number at 48 h, Library stock concentration: 1.5 uM",111%
same,"nuclei count, normalised","[1]; measured here: cell number at 48 h, Library stock concentration: 4.6 uM",109%
same,"nuclei count, normalised","[1]; measured here: cell number at 48 h, Library stock concentration: 13.7 uM",109%
same,"nuclei count, normalised","[1]; measured here: cell number at 48 h, Library stock concentration: 41 uM",108%
same,"nuclei count, normalised","[1]; measured here: cell number at 48 h, Library stock concentration: 123 uM",108%
same,"nuclei count, normalised","[1]; measured here: cell number at 48 h, Library stock concentration: 370 uM",106%
same,"nuclei count, normalised","[1]; measured here: cell number at 48 h, Library stock concentration: 1.111 mM",105%
same,"nuclei count, normalised","[1]; measured here: cell number at 48 h, Library stock concentration: 3.333 mM",95.8%
same,"nuclei count, normalised",[1]; [10],68.4%
same,"p53-positive nuclei, normalised",[2]; Library stock concentration: 500 nM,-0.0484% (inactive)
same,"p53-positive nuclei, normalised",[2]; Library stock concentration: 1.5 uM,-0.0573% (inactive)
same,"p53-positive nuclei, normalised",[2]; Library stock concentration: 4.6 uM,0.0306% (inactive)
same,"p53-positive nuclei, normalised",[2]; Library stock concentration: 13.7 uM,-0.0501% (inactive)
same,"p53-positive nuclei, normalised",[2]; Library stock concentration: 41 uM,-0.00296% (inactive)
same,"p53-positive nuclei, normalised",[2]; Library stock concentration: 123 uM,-0.123% (inactive)
same,"p53-positive nuclei, normalised",[2]; Library stock concentration: 370 uM,-0.0406% (inactive)
same,"p53-positive nuclei, normalised",[2]; Library stock concentration: 1.111 mM,0.162% (inactive)
same,"p53-positive nuclei, normalised",[2]; Library stock concentration: 3.333 mM,-0.108% (inactive)
same,"p53-positive nuclei, normalised",[2]; [14],6.19% (inactive)
same,"p53-positive nuclei, normalised","[2]; measured here: p53 positive nuclei at 24 h, Library stock concentration: 500 nM",-0.173%
same,"p53-positive nuclei, normalised","[2]; measured here: p53 positive nuclei at 24 h, Library stock concentration: 1.5 uM",-0.118%
same,"p53-positive nuclei, normalised","[2]; measured here: p53 positive nuclei at 24 h, Library stock concentration: 4.6 uM",-0.113%
same,"p53-positive nuclei, normalised","[2]; measured here: p53 positive nuclei at 24 h, Library stock concentration: 13.7 uM",-0.173%
same,"p53-positive nuclei, normalised","[2]; measured here: p53 positive nuclei at 24 h, Library stock concentration: 41 uM",-0.0102%
same,"p53-positive nuclei, normalised","[2]; measured here: p53 positive nuclei at 24 h, Library stock concentration: 123 uM",-0.173%
same,"p53-positive nuclei, normalised","[2]; measured here: p53 positive nuclei at 24 h, Library stock concentration: 370 uM",-0.0536%
same,"p53-positive nuclei, normalised","[2]; measured here: p53 positive nuclei at 24 h, Library stock concentration: 1.111 mM",0.0142%
same,"p53-positive nuclei, normalised","[2]; measured here: p53 positive nuclei at 24 h, Library stock concentration: 3.333 mM",-0.0287%
same,"p53-positive nuclei, normalised",[2]; [18],16%
COc1cccc2ccc(-c3ccc(C(=O)N(C)C)cc3)nc12,"nuclei count, normalised",[1]; [19],97.5%
same,"nuclei count, normalised",[1]; [20],101%
same,"p53-positive nuclei, normalised",[2]; concentration not given here,0.00257% (inactive)
same,"p53-positive nuclei, normalised",[2]; [21],0.1%
c1ccc(C(OC2CCN(CCCc3nn[nH]n3)CC2)c2ccccc2)cc1,"nuclei count, normalised",[1]; [19],101%
same,"nuclei count, normalised",[1]; [20],102%
same,"p53-positive nuclei, normalised",[2]; concentration not given here,0.0542% (inactive)
same,"p53-positive nuclei, normalised",[2]; [21],0.308%
COc1cc(OC)cc(-c2ccc3ncc4ccc(=O)n(-c5ccc(N6CCNCC6)c(C(F)(F)F)c5)c4c3c2)c1,"nuclei count, normalised",[1]; [3],106%
same,"nuclei count, normalised",[1]; [4],104%
same,"nuclei count, normalised",[1]; [5],101%
same,"nuclei count, normalised",[1]; [6],45.6%
same,"nuclei count, normalised",[1]; [7],111%
same,"nuclei count, normalised",[1]; [8],107%
same,"nuclei count, normalised",[1]; [9],103%
same,"nuclei count, normalised",[1]; [10],30.1%
same,"p53-positive nuclei, normalised",[2]; [11],0.103% (inactive)
same,"p53-positive nuclei, normalised",[2]; [12],0.257% (inactive)
same,"p53-positive nuclei, normalised",[2]; [13],-0.11% (inactive)
same,"p53-positive nuclei, normalised",[2]; [14],10.5% (inactive)
same,"p53-positive nuclei, normalised",[2]; [15],-0.0535%
same,"p53-positive nuclei, normalised",[2]; [16],0.233%
same,"p53-positive nuclei, normalised",[2]; [17],0.0288%
same,"p53-positive nuclei, normalised",[2]; [18],11.7%
CCC(=O)N1CCN(c2ccc(-n3c(=O)ccc4cnc5ccc(-c6cnc7ccccc7c6)cc5c43)cc2C(F)(F)F)CC1,"nuclei count, normalised",[1]; [3],68.5%
same,"nuclei count, normalised",[1]; [4],59.7%
same,"nuclei count, normalised",[1]; [5],55.8%
same,"nuclei count, normalised",[1]; [6],43.7%
same,"nuclei count, normalised",[1]; [7],64.8%
same,"nuclei count, normalised",[1]; [8],49%
same,"nuclei count, normalised",[1]; [9],36.2%
same,"nuclei count, normalised",[1]; [10],21.9%
same,"p53-positive nuclei, normalised",[2]; [11],-0.0521% (inactive)
same,"p53-positive nuclei, normalised",[2]; [12],-0.0367% (inactive)
same,"p53-positive nuclei, normalised",[2]; [13],0.993% (inactive)
same,"p53-positive nuclei, normalised",[2]; [14],11.8% (inactive)
same,"p53-positive nuclei, normalised",[2]; [15],0.45%
same,"p53-positive nuclei, normalised",[2]; [16],0.126%
same,"p53-positive nuclei, normalised",[2]; [17],0.287%
same,"p53-positive nuclei, normalised",[2]; [18],0.768%
COc1ccc(-c2ccc3ncc4c(c3c2)n(-c2ccc(N3CCNCC3)c(C(F)(F)F)c2)c(=O)n4C)cn1,"nuclei count, normalised",[1]; [3],74.5%
same,"nuclei count, normalised",[1]; [4],49.8%
same,"nuclei count, normalised",[1]; [5],37.4%
same,"nuclei count, normalised",[1]; [22],46.3%
same,"nuclei count, normalised",[1]; [6],49.1%
same,"nuclei count, normalised",[1]; [7],70.7%
same,"nuclei count, normalised",[1]; [8],39.8%
same,"nuclei count, normalised",[1]; [9],21%
same,"nuclei count, normalised",[1]; [23],37.9%
same,"nuclei count, normalised",[1]; [10],37.2%
same,"p53-positive nuclei, normalised",[2]; [11],0.085% (inactive)
same,"p53-positive nuclei, normalised",[2]; [12],22.1% (inactive)
same,"p53-positive nuclei, normalised",[2]; [13],53.3% (active)
same,"p53-positive nuclei, normalised",[2]; [24],2.2% (inactive)
same,"p53-positive nuclei, normalised",[2]; [14],-0.138% (inactive)
same,"p53-positive nuclei, normalised",[2]; [15],0.126%
same,"p53-positive nuclei, normalised",[2]; [16],1.06%
same,"p53-positive nuclei, normalised",[2]; [17],14.2%
same,"p53-positive nuclei, normalised",[2]; [25],3.51%
same,"p53-positive nuclei, normalised",[2]; [18],-0.0446%
Cc1cn(C2OC(CO)C(O)C2F)c(=O)[nH]c1=O (stereo unspecified),"nuclei count, normalised",[1]; [22],108%
same,"nuclei count, normalised",[1]; [23],103%
same,"p53-positive nuclei, normalised",[2]; [24],-0.314% (inactive)
same,"p53-positive nuclei, normalised",[2]; [25],-0.356%
COC(=O)N1C(=O)[C@](c2ccccc2)(C2CCCC2)N1C(=O)OC,"nuclei count, normalised",[1]; [3],90.3%
same,"nuclei count, normalised",[1]; [4],87.6%
same,"nuclei count, normalised",[1]; [5],93.9%
same,"nuclei count, normalised",[1]; [6],90.1%
same,"nuclei count, normalised",[1]; [7],91.7%
same,"nuclei count, normalised",[1]; [8],93.5%
same,"nuclei count, normalised",[1]; [9],99.5%
same,"nuclei count, normalised",[1]; [10],96.9%
same,"p53-positive nuclei, normalised",[2]; [11],-0.0853% (inactive)
same,"p53-positive nuclei, normalised",[2]; [12],-0.162% (inactive)
same,"p53-positive nuclei, normalised",[2]; [13],0.00515% (inactive)
same,"p53-positive nuclei, normalised",[2]; [14],0.0597% (inactive)
same,"p53-positive nuclei, normalised",[2]; [15],-0.136%
same,"p53-positive nuclei, normalised",[2]; [16],-0.136%
same,"p53-positive nuclei, normalised",[2]; [17],0.165%
same,"p53-positive nuclei, normalised",[2]; [18],0.0248%
